# Data taken from PubChem BioAssay (EPA / NIEHS).
# Inconclusive results are not listed. The source made the active and inactive calls. The calls were made as follows: active = hit-call score of the fitted dose curve at least 0.9, where 1 is the maximum; inconclusive = response in the unintended direction; inactive = score below 0.9.
# Read-out: xenobiotic metabolism (CYP1A2), CYP1A2 (gene 1544)
# Assay: CLD_CYP1A2_24hr: CellzDirect (CLD) Gene Expression Assay for xenobiotic metabolism (CYP1A2) at 24 hours (AID 2283683)
# Method: CLD_24hr is a cell-based, multiplexed-readout assay that uses hepatocyte, a human liver primary cell, with measurements taken at 24 hours after chemical dosing in a 96-well plate.CLD_CYP1A2_24hr is one of 16 assay component(s) measured or calculated from the CLD_24hr assay. It is designed to make measurements of mRNA induction, a form of inducible reporter, as detected with chemiluminescence signals by Quantitative Nuclease Protection Assay (qNPA) technology.Data from the assay component CLD_CYP1A2_24hr was analyzed at the endpoint, CLD_CYP1A2_24hr, in the positive analysis fitting direction relative to DMSO as the negative control and baseline of activity. Using a type of inducible reporter, gain-of-signal activity can be used to understand changes in the reporter gene as they relate to the gene CYP1A2. Furthermore, this assay endpoint can be referred to as a primary readout. To generalize the intended target to other relatable targets, this assay endpoint is annotated to the cyp intended target family, where subfamily is xenobiotic metabolism.
# Human hepatocyte cultures were treated daily for two consecutive days with fresh dosing solutions containing appropriate concentrations of the 320 ToxCast chemicals (chemical identities were blinded to CellzDirect and other ToxCast collaborators), vehicle control (0.2% DMSO), and positive control inducers as summarized in Table 1. Due to the large number of treatment groups and chemicals examined, the ToxCast chemicals were divided into two groups (spanning two independent cultures of hepatocytes from separate donor preparations (Hu778: ToxCast plates 1 and 2; Hu776: ToxCast plates 3 and 4). Each preparation of human hepatocyte cultures was treated with respective vehicle control, medium only control, set of six positive controls/reference chemicals for the five hepatic receptor pathways, and a subset of eight of the ToxCast chemicals (indoxacarb, pyrithiobac-sodium, norflurazon, cyhalofop-butyl, methomyl, thiram, acetochlor, and propiconazole). These replicate data, coupled with internal replicates designed within the blinded ToxCast chemical library, provided additional data to evaluate interindividual differences between hepatocyte preparations and their potential impact on chemical profiles.Cell morphology and integrity were evaluated using phase-contrast microscopy as an indicator of hepatocyte cell health (Tyson & Green, 1987). Cultures for each treatment group (i.e., media, vehicle [0.2% DMSO], positive control inducers [multiple concentrations], and the ToxCast chemicals [multiple concentrations]) were observed and cell morphology was assessed relative to vehicle control cultures at each harvest time point (0, 6, 24, or 48 h). […] Images were evaluated at the conclusion of the study to assess changes in cell integrity and account for the effects of chemical exposure on uncharacteristic changes in concentration-dependent gene expression profiles. The results from these determinations of apparent cytotoxicity were annotated (yes/no) alongside the corresponding qNPA data for reference.At the conclusion of each treatment period, hepatocyte cultures (96-well) were washed with 1 volume of HBSS, lysed by addition of 25 ul ArrayPlate lysis buffer (HTG, Tucson, AZ), and 70 ul/well of Denaturation Oil, denatured by incubation at 95C for 10 min, and frozen at approximately -70C until analysis by nuclease protection assay (qNPA) (Roberts et al., 2007). For qNPA analysis, cell lysates were thawed at 50C for approximately 30 min, qNPA probes were added, and samples were incubated at 95C for 10 min to begin the detection process by denaturing the target RNA, dissociating the duplexes and secondary structure hybridization. At the conclusion of the hybridization period, S1 nuclease reagent was added to each sample to digest all nonprotected nucleotides at 50C for 60-90 min. […]
SMILES,AC50,outcome
O=c1n(Cl)c(=O)n(Cl)c(=O)n1Cl,3.33 µM (active),–
COc1ccc(-c2ccccc2)cc1NNC(=O)OC(C)C,0.255 µM (active),–
CC(C)(C)C(=O)C(Oc1ccc(Cl)cc1)n1cncn1 (stereo not given),9.31 µM (active),–
Cc1ccc(N=CN(C)C=Nc2ccc(C)cc2C)c(C)c1,–,inactive
CC1(C)CCC(=Cc2ccc(Cl)cc2)C1(O)Cn1cncn1 (stereo not given),3.47 µM (active),–
CSC(=O)c1c(C(F)F)nc(C(F)(F)F)c(C(=O)SC)c1CC(C)C,5.33 µM (active),–
CCN(CC)C(=O)C(C)Oc1cccc2ccccc12 (stereo not given),8.79 µM (active),–
C=C(C)CN(CC)c1c([N+](=O)[O-])cc(C(F)(F)F)cc1[N+](=O)[O-],–,inactive
COP(=S)(OC)SCn1nnc2ccccc2c1=O,2.27 µM (active),–
CC(C)=CC1C(C(=O)OCc2coc(Cc3ccccc3)c2)C1(C)C (stereo not given),–,inactive
O=C(Nc1ccccc1-c1ccc(Cl)cc1)c1cccnc1Cl,6.74 µM (active),–
CC(C)N1C(=O)N(c2ccccc2)CSC1=NC(C)(C)C,–,inactive
CCCCC(O)(Cn1cncn1)c1ccc(Cl)cc1Cl (stereo not given),1.9 µM (active),–
CCCCOCN(C(=O)CCl)c1c(CC)cccc1CC,–,inactive
Cc1cnc(C2=NC(C)(C(C)C)C(=O)N2)c(C(=O)O)c1 (stereo not given),–,inactive
Cc1cc(C)nc(Nc2ccccc2)n1,5.77 µM (active),–
OC(c1ccc(Cl)cc1)(c1ccc(Cl)cc1)C(Cl)(Cl)Cl,–,inactive
CC(C)N1C(=O)c2ccccc2NS1(=O)=O,–,inactive
COC(=O)c1c(C(F)F)nc(C(F)(F)F)c(C2=NCCS2)c1CC(C)C,9.96 µM (active),–
CNC(=O)N(C)c1nnc(C(C)(C)C)s1,–,inactive

SMILES,AC50,outcome
CCOC(=O)C(C)OC(=O)c1cc(Oc2ccc(C(F)(F)F)cc2Cl)ccc1[N+](=O)[O-] (stereo not given),4.61 µM (active),–
Cc1nc(N(C)C)nc(OC(=O)N(C)C)c1C,3.66 µM (active),–
CC1(C)C(C(=O)OC(C#N)c2cccc(Oc3ccccc3)c2)C1(C)C (stereo not given),20 µM (active),–
N#Cc1c[nH]cc1-c1cccc2c1OC(F)(F)O2,1.56 µM (active),–
CCNC(=O)NC(=O)C(C#N)=NOC,–,inactive
CS(=O)(=O)c1cc(C(F)(F)F)ccc1C(=O)c1cnoc1C1CC1,–,inactive
Cc1c(COC(=O)[C@@H]2[C@H](/C=C(\Cl)C(F)(F)F)C2(C)C)cccc1-c1ccccc1,32.2 µM (active),–
CC(C)Oc1cccc(NC(=O)c2ccccc2C(F)(F)F)c1,20 µM (active),–
CS(=O)(=O)c1ccc(C(=O)C2C(=O)CCCC2=O)c([N+](=O)[O-])c1,–,inactive
Nc1c(Cl)c(Cl)nc(C(=O)O)c1Cl,20 µM (active),–
CCOP(=S)(OCC)Oc1nc(Cl)n(C(C)C)n1,0.975 µM (active),–
CNC(=O)Oc1cccc2ccccc12,2.83 µM (active),–
Nc1cnn(-c2ccccc2)c(=O)c1Cl,5.8 µM (active),–
COc1cc(Cl)c(OC)cc1Cl,–,inactive
CCOc1nc(F)cc2nc(S(=O)(=O)Nc3c(Cl)cccc3Cl)nn12,–,inactive
CCOc1nc(C(Cl)(Cl)Cl)ns1,–,inactive
CC1(C)C(C=C(Cl)Cl)C1C(=O)OC(C#N)c1cccc(Oc2ccccc2)c1 (stereo not given),11 µM (active),–
Cn1c(-c2ccccc2)cc(-c2ccccc2)[n+]1C,0.141 µM (active),–
COC(=O)N(C(=O)N1CO[C@@]2(C(=O)OC)Cc3cc(Cl)ccc3C2=N1)c1ccc(OC(F)(F)F)cc1,1.28 µM (active),–
CCOP(=O)(OCC)Oc1nc(Cl)c(Cl)cc1Cl,3.42 µM (active),–
